# This is part of a sample that, as a whole, favours compounds with a hit. Of some 83,000 tested, about 20% had one in any assay.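 Testing used 96-well plates and a 48-hour single-concentration exposure. Example: -40 means 40% of the starting cells died.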 Values without a mark were called inactive. Active and inactive are the calls of the source. The calls were made as follows: active = growth percent below 10; inactive = the rest.
# Test system: HL-60(TB) leukemia
# Experiment: NCI-60 one-dose screen, 48 h (100 = growth as untreated, 0 = no growth, -100 = all killed)
# Conditions: 10 µM unless noted
row,Compound,growth
1,CC(C)C(=O)Nc1nc2c(s1)CCCc1ccn(S(=O)(=O)c3ccccc3)c1-2,83.8%
2,Nc1ccc(C2=CC(c3ccc(Cl)cc3)N3C=CSC3=N2)cc1 (stereo not given),-19.3% (active)
3,COC(=O)C1C(O)C(C)C(O)C(C)C=C(C)C2=C3C(=C(C)C(=O)c4c(O)c(c(C)c(OC(C)=O)c43)NC(=O)C(C)=C/C=C\C(C)C(O)C(C)C1O)OCO2 (stereo not given),141%
4,C=C1C(=O)O[C@H]2[C@H]1CC/C(CNC(=O)Cc1c[nH]c3ccccc13)=C\CC[C@@]1(C)O[C@@H]21,-52.4% (active)
5,O=S(=O)(O)c1cc(O)c2c(N=Cc3ccccc3O)c(S(=O)(=O)O)ccc2c1,101%
6,Clc1ccc2c(c1)N(c1ncnc3ccc(-c4cnc5[nH]ccc5c4)cc13)CC2,16.3%
7,Cc1cc(N(CCCNc2ccnc3cc(Cl)ccc23)Cc2ccc3c(c2)OCO3)nc(N2CCCCC2)n1,-68.4% (active)
8,C=C(C)[C@@H]1CC[C@]2(CO)CC[C@]3(C)[C@H](CC[C@@H]4[C@@]5(C)CC[C@H](O)C(C)(C)[C@@H]5CC[C@]43C)[C@@H]12,66.4%
9,CCCCCCCOc1cccc(/C=C2/C(=O)N=C3SCCCN32)c1,95.2%
10,C[n+]1c2ccccc2nc2ccccc21,13.3%
11,O=C(/C=C/c1ccccc1)C(Br)C(Br)c1ccccc1 (stereo not given),-41.8% (active)
12,COc1cc2nc3cc([N+](=O)[O-])ccc3c(NCCNCC(C)(C)O)c2cc1OC,-12.8% (active)
13,COc1ccc(-c2nc(/C=N/Nc3cc(C)nc4ccc(Br)cc34)c(C)o2)cc1,-51.5% (active)
14,COc1ccc(C(=O)/C=C/c2ccc(OCc3ccccc3)c(OC)c2)cc1OC,48.8%
15,COc1ccc(C(c2ccc(OCCN(C)C)cc2)c2cc3ccccc3c3ccccc23)cc1 (stereo not given),3.59% (active)
16,C1=C\COCc2cc(ccc2OCCN2CCCC2)Nc2nccc(n2)-c2cccc(c2)COC/1,-34.6% (active)
17,O=C1C=CC(=O)N1c1cccc2c1CCCC2,34.2%
18,Cc1ccc(-c2csc(NC(=O)CSc3nc(N)cc(N)n3)n2)cc1,48.9%
19,COc1ccc(Nc2ncccc2/C=C/C(=O)c2cc(OC)c(OC)c(OC)c2)cc1,-42.4% (active)
20,CCN1CCN(c2nc(C)cc(NCc3cc(Nc4ccnc5cc(Cl)ccc45)ccc3F)n2)CC1,-7.3% (active)

row,Compound,growth
1,CCc1ccc(C2=C(O)C(=O)C(c3ccc(CC)cc3)=C(O)C2=O)cc1,-57.6% (active)
2,Cc1ccc(NS(=O)(=O)c2ccc(-c3cnc(C4CC4)o3)cc2)cc1,24.3%
3,Cc1ccc(NS(=O)(=O)c2ccc3c(c2)C(=O)CC(c2ccc(C(=O)C(C)C)cc2)N3)cc1C (stereo not given),61.4%
4,Cc1cc(O)c(=O)cc2c1C[C@H]1CC(C)(C)/C=C/C[C@]3(C)Oc4cc(=O)c(O)cc(C)c4C[C@H]3C[C@H](O)[C@@]1(C)O2,-19.8% (active)
5,COc1ccccc1N1CCN(CCCOc2ccc(C(=O)/C=C3/C(=O)Nc4ccccc43)cc2)CC1,52.8%
6,C[C@@H]1N=C(c2ccc3ccccc3n2)Nc2nc3ccccn3c2C1=O,97.6%
7,COc1ccc(C(=O)/C=C/c2cc3c(c(OC)c2)OCC(=O)N3)cc1,6.81% (active)
8,CN(C)CCCn1c2nc(=O)[nH]c(=O)c-2nc2cc(Cl)c(Cl)cc21,76%
9,CC(=O)c1cc2ccccc2o1,102%
10,COc1cc(C2CC(c3ccc(Cl)cc3)=NN2C(C)=O)ccc1Oc1ccnc2cc(Cl)ccc12 (stereo not given),110%
11,COc1ccc(-c2nc(SCC(C)C)nc(Nc3ccc(C(=O)O)cc3)c2C#N)cc1,99.7%
12,CCc1c(C(=O)NCc2c(O)ccc3cccc(O)c23)[nH]c(C)c1C(C)=O,41.5%
13,CCC(=O)N1C/C(=C/c2ccc(OC)cc2)C(=O)/C(=C/c2ccc(OC)cc2)C1,25.1%
14,O=C(c1cnn2c1NC(c1ccc(F)cc1)C2)N1CCCCC1 (stereo not given),99.7%
15,Cc1csc(NC(c2ccc(Br)cc2)c2c(C)nc3ccccn23)n1 (stereo not given),102%
16,Cc1ccc(NC(=O)N/C(N)=N/c2nc(=O)c3ccccc3s2)cc1,33.7%
17,CCOC(=O)C(CC)n1c(=O)c2cc(OC)c(OC)cc2c2cnc3[nH]ccc3c21 (stereo not given),62.1%
18,CCCCc1nc(Cl)c(CO)n1Cc1ccc(-c2ccccc2-c2nn[nH]n2)cc1,110%
19,O=C1C(=O)c2c(nc3ccc(Cl)cn23)-c2ccccc21,-79.7% (active)
20,CC(=O)Cc1cc(-c2cc(CC(C)=O)[nH]n2)n[nH]1,88.1%

# From PubChem BioAssay (NCI)
